Data reported in publication PMC4336329 (PLoS ONE, 2015).
In all, about 310,000 compounds went through this assay and about 14,000 (4.5%) showed an effect of 50% or more. Effects have a minus sign here. Only a selection was taken, and strong results are over-represented in it overall.

What follows are molecules tested against human ether-à-go-go-related gene (hERG) potassium channel (human, UniProt Q12809) (assay: primary screen, population patch clamp on CHO cells stably expressing hERG; higher = less effect of the substance).
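Note: peak tail current of the secondary pulse compared with the same well before compound.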

Chain of human ether-à-go-go-related gene (hERG) potassium channel (Q12809 whole entry, looked up): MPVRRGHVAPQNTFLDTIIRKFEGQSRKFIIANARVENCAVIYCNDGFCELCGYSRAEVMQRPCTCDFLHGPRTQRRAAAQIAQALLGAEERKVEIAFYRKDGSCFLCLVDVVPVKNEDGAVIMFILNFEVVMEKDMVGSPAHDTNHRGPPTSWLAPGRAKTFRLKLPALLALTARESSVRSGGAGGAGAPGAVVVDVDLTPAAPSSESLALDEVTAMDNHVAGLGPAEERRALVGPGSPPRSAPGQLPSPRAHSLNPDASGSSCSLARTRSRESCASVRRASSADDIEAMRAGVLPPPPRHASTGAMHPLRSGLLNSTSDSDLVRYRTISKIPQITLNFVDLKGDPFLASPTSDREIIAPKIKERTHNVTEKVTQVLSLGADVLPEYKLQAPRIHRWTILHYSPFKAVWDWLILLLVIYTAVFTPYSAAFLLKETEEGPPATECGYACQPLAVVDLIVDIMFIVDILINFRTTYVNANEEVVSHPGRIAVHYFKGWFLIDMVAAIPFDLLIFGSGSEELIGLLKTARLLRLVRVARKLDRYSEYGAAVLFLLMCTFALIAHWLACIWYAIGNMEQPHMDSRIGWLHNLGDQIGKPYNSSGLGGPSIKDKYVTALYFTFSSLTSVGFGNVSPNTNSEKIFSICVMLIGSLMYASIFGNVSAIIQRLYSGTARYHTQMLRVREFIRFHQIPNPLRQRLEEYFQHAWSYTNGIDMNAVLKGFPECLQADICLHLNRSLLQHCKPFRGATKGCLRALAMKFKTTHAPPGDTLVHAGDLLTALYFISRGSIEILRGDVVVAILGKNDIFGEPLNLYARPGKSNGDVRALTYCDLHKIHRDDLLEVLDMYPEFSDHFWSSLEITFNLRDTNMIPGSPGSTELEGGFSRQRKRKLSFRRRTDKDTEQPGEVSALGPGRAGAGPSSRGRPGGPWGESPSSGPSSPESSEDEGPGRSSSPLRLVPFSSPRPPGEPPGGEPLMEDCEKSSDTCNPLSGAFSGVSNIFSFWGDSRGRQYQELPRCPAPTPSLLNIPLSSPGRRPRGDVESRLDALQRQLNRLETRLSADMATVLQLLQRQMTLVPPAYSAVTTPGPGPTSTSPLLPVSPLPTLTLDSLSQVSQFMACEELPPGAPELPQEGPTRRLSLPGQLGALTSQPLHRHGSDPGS

SMILES	hERG current change (%, negative = inhibition) at 10uM [%]
COc1ccc(C2=Nn3c(nnc3-c3ccccn3)SC2)cc1	-34.3
Cc1nccn1CCOc1ccc(Cl)cc1.O=C(O)C(=O)O	-38.4
CCC(=O)Nc1cc(-c2nnc(OC)c3ccccc23)ccc1N1CCOCC1	-5.46
O=C(c1ccc(Cl)c(S(=O)(=O)N2CCOCC2)c1)N1CCN(c2ccccn2)CC1	-44.2
CCOc1ccc(C2c3cc(OC)c(OC)cc3CC(=O)N2c2ccccc2)cc1 (stereo not drawn)	-26.5
Cc1ccc(CNC(=O)CN(c2cccc([N+](=O)[O-])c2)S(C)(=O)=O)cc1	0.796
O=C(NN1CCOCC1)c1cn(-c2ccccc2)nc1-c1cccs1	-1.47
COc1cc(C)c(CN2CCC(Oc3ccc(C(=O)N4CCCC4)cc3)CC2)cc1C	-43.1
O=C(c1cccc(S(=O)(=O)N2CCOCC2)c1)N(Cc1ccco1)Cc1cccs1	-68.5
O=C(CN1CCSCC1)N/N=C/c1ccc(F)cc1F	-6.43
CCCCCn1c(SC(C)C(C)=O)nc2c1c(=O)[nH]c(=O)n2C (stereo not drawn)	-92.5
COc1ccc(Cl)cc1NC(=O)C(C)N1CCN(C/C=C/c2ccccc2)CC1.O=C(O)C(=O)O (stereo not drawn)	-63.4
CC1=C(C(=O)OCCBr)C(c2cccc3ccccc23)NC(=O)N1 (stereo not drawn)	17.5
CNC(=O)CSc1nnc(-c2ccco2)n1-c1ccc(C)cc1	-49.5
COc1ccccc1CN(CC(=O)NCc1ccc2c(c1)OCO2)C(=O)c1ccc2c(c1)OCCO2	-28.4
CC(C)=CC(=O)O[C@H]1[C@@H]2[C@H](C)C(=O)O[C@@H]2C[C@@H](C)[C@@H]2[C@@H](O)CC(=O)[C@]21C	22.4
CCC1=C(OC(=O)N(CC)CC)N2C(=O)OC(=NCCc3c[nH]c4ccccc34)[C@]2(C)[C@H]2C1=CC[C@H]1C(=O)N(CC)C(=O)[C@H]12	-9.68
CCN(CC)CCNC(=O)c1cn(-c2ccccc2)nc1-c1cccs1.Cl	-69
Cc1cccc(NC(=O)C2(C)CC3c4ccccc4C2c2ccccc23)c1 (stereo not drawn)	9.5
COc1ccc(C)cc1NC(=O)C1CCCN(S(=O)(=O)c2ccc(-n3cnnn3)cc2)C1 (stereo not drawn)	-69.8
CN1C(=O)c2ccccc2C(C(=O)O)C1c1cccc(F)c1 (stereo not drawn)	0.483
CCCCNC(=O)N1CCN(C/C=C/c2ccccc2)CC1	-29.9

SMILES	hERG current change (%, negative = inhibition) at 10uM [%]
COc1cccc(C2NC(CC(C)C)(C(=O)O)C3C(=O)N(Cc4ccccc4)C(=O)C23)c1O (stereo not drawn)	10.2
CCCCNc1nc(-c2ccccc2)nc(-n2ccnc2)n1	12.2
CCOC(=O)N1CCc2c(sc(NC(=O)CCS(=O)(=O)c3ccccc3)c2C(N)=O)C1	-10.8
CCC1(CC)NC(=O)N(CC(=O)OCC(=O)c2ccccc2OC)C1=O	0.647
CC(C)OC(=O)CCCNc1ccc([N+](=O)[O-])cc1[N+](=O)[O-]	-41.4
CCOc1ccc2nc3c(cc2c1)CN(CCOC)C(=NC)S3.Cl	11.2
CC(C)CCn1c(SCC(=O)Nc2ccccc2C(F)(F)F)nc2nccnc2c1=O	-21.6
CC(=O)Nc1sc2c(c1C(=O)N1CCOCC1)CCCCC2	17.9
COc1ccccc1N1CCN(C(=O)C(=O)c2c[nH]c3ccccc23)CC1	0.156
COCCNC(=O)c1c[nH]c2ccc(S(=O)(=O)N3CCc4ccccc43)cc2c1=O	6.11
COC(=O)c1c(C)oc2cc(Br)c(OCC(=O)C(C)(C)C)cc12	6.12
OC(CN1CCOCC1)c1ccc(F)cc1 (stereo not drawn)	12.6
O=C(O)C(=O)O.O=[N+]([O-])c1ccccc1CN1CCN(Cc2c[nH]c3ccccc23)CC1	-24.2
COc1ccc(C(=O)COC(=O)CCCC(=O)NC2CCCCC2)cc1	2.77
CCOC(=O)C1CCN(C2CCN(C(=O)c3oc4c(F)cccc4c3C)CC2)CC1	-71.1
CC(=O)N(Cc1ccco1)Cc1cc2cccc(C)c2n2nnnc12	-3.36
O=C(CN(Cc1ccc(Br)cc1)S(=O)(=O)c1ccccc1)NCc1cccnc1	-17.2
CCCOc1cccc(C(=O)Nc2cc(NC(=O)c3ccco3)ccc2OC)c1	-81.2
CCCCn1c(N)c(N(CC(C)C)C(=O)C2CC(=O)N(CCc3ccccc3)C2)c(=O)[nH]c1=O (stereo not drawn)	7.09
CCN(CC(=O)Nc1ccc(NC(C)=O)cc1)C(=O)COc1ccc2ccccc2c1	-10.1
Cc1ccc(Sc2cc(C(=O)NCCCN(C)C)c3ccccc3n2)cc1	-56.5
CCOc1cc(N2CCOCC2)c(OCC)cc1NC(=O)COC(=O)c1cc2ccccc2cc1O	-11.7

SMILES	hERG current change (%, negative = inhibition) at 10uM [%]
Cc1ccc(C2=NS(=O)(=O)N(C)C(C(=O)NCc3ccco3)=C2)cc1	-58.4
O=c1c2ccccc2nc(Cc2ccccc2)n1-c1ccccc1	-20.9
Br.COc1cccc(C(=O)CN2C3=NCCCN3c3ccccc32)c1	-68.1
CN(C(=O)CSc1nnc(-c2ccco2)n1Cc1ccccc1)C1CCS(=O)(=O)C1 (stereo not drawn)	-6.24
CCOC(=O)c1[nH]c2ccccc2c1NC(C)=O	-3.18
O=C(c1ccc(Oc2ccc(Cl)cc2)c([N+](=O)[O-])c1)N1CCCC1	-63
O=C(CNC(=S)N(Cc1ccccc1F)C1CCCCC1)NCCN1CCOCC1	43.3
COc1ccc(C2=NS(=O)(=O)N(C)C(C(=O)NCc3cccs3)=C2)cc1OC	-53.9
COc1ccc(C2CC(c3ccc(OC)c(OC)c3)=NN2C(=O)c2ccccc2)cc1 (stereo not drawn)	9.33
COc1ccc(NC(=O)c2cc3ccc(O)cc3o/c2=N\O)cc1	2.99
Cc1sc2nc(CN3CCCC3)nc(N3CCN(S(=O)(=O)c4cccc(F)c4)CC3)c2c1C	-70.1
COc1ccccc1N(CC(=O)Nc1ccc(F)c(F)c1)S(C)(=O)=O	-1.01
O=C(NCc1ccccc1)N1CCn2c(nc3ccccc32)C1	2.53
CCCOc1ccc(NC(=O)C2CC(=O)N3CCCN=C3S2)cc1 (stereo not drawn)	-11
COc1ccc(/C=N/NC(=O)c2ccccc2O)cc1CN1CCOCC1	-12.8
Cc1nnc(SCC(=O)Nc2cc(C(C)(C)C)nn2-c2ccccc2)s1	-12.9
COc1ccccc1N(CC(=O)NC1CCCCC1)C(=O)CCC(=O)Nc1nccs1	-2.17
CN1c2ccccc2Oc2nnc(N3CCN(Cc4ccccc4)CC3)cc21	-78
CCn1c2ccc(F)cc2c2nnc(NN)nc21	-9.93
O=C(Cn1cccc1C(=O)c1ccccc1)NCc1ccc(Cl)cc1	18.7
CCOC(=O)C1(CCCc2ccccc2)CCN(C(=O)CCn2cncn2)CC1	-56.4
COc1ccccc1CNC(=O)C1CCN(c2nc3ccccc3o2)CC1	-9.09

SMILES	hERG current change (%, negative = inhibition) at 10uM [%]
CC(C)Oc1ccc(C(CC(=O)O)NC(=O)c2cccs2)cc1 (stereo not drawn)	-2.74
C=CCc1ccc(OC)c(OC)c1	23.8
O=C(NC1CC1)c1ccc(CS(=O)(=O)c2c(Cl)cccc2Cl)o1	-5.87
COCCNC(=O)c1cc2nc(-c3ccccc3)cc(C)n2n1	7.82
O=C(Cn1ncc2c3ccccc3n(Cc3ccc(Cl)cc3)c2c1=O)NCCCN1CCCC1=O	-34.5
COc1ccc2c(c1)[C@@H]1[C@H](CO2)[C@H](c2ccccc2)[C@]2(C)C(=O)NCC(=O)N12	4.48
COc1ccc(S(=O)(=O)Nc2cc(C(C)C)c(O)cc2C)cc1	-2.38
S=C(Nc1ccc(Br)cc1Cl)NN1CCOCC1	-8.03
COC(=O)C1=C(C(=O)OC)[C@@H]2N(C)c3ccccc3[C@@]23C[C@@H](C(=O)OC)N(C(=O)C2CCC2)C3=N1	-29.7
CCSc1ccc2cc(OC)ccc2[n+]1CC.[I-]	10.8
CCOC(=O)CSc1ccc2nnc(CCNS(=O)(=O)c3ccc(C)cc3)n2n1	4.23
Fc1cccc2sc(Nc3nnc(-c4ccccc4)o3)nc12	20.5
CCS(=O)(=O)N1Cc2ccccc2CC1C(=O)NCCc1c[nH]c2ccccc12 (stereo not drawn)	-0.595
O=C(Nc1ccccc1-c1nc2ccccc2[nH]c1=O)c1cccs1	2.16
CC(C)CNC(=O)c1cc([N+](=O)[O-])ccc1N1CCOCC1	4.47
O=C(COc1ccccc1)N1CCCCCCC1	3.25
C=CCNc1nc(NCc2ccccc2)c(C#N)c2c1CN(C)CC2	-68.1
Cc1ccc2nc(N(CCCN(C)C)C(=O)c3ccco3)sc2c1.Cl	-65.4
O=C1N(Cc2cccc(Cl)c2)C[C@@H]2C[C@@H](c3ccco3)N3CCC[C@@]123	-25.9
O=C(O)C(Cc1c[nH]c2ccccc12)N1C(=O)c2ccccc2C1=O (stereo not drawn)	-2.61
COc1ccc(CNS(=O)(=O)c2ccc(-c3ccc(=O)[nH]n3)s2)cc1OC	-29.5
